Results published in PubChem BioAssay (Tox21).
Several values for one entry are separate records, joined by “and”; a condition that tells them apart may be missing. Identical values can stand only once. Inconclusive results are not listed. Entries that show only a call come without a potency. A structure can be active in one record and inactive in another. Activity calls are given as the source filed them. Calls follow the shape of the full dose curve.

Key:
[1] = target: Acetylcholinesterase (Homo sapiens) (UniProt P22303); assay: Acetylcholinesterase (AChE) small molecule antagonists: colormetric cell-based qHTS assay (AID 1347395); also: nearly all actives have a fitted effect of over 30% in size
Summary of the method: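 SH-SY5Y cells attached overnight, exposed to compound 30 min at 37 C, then given DTNB/acetylthiocholine; after 90 min at 37 C, colorimetric thiocholine read gives cellular AChE activity.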

[2] = target: Acetylcholinesterase (Homo sapiens) (UniProt P22303); assay: Acetylcholinesterase (AChE) small molecule antagonists: enzyme-based qHTS assay (AID 1347397); conditions: Potency: AChE enzyme activity inhibition; outcome: AChE enzyme activity inhibition; also: nearly all actives have a fitted effect of over 55% in size; also: potency is read from the fitted curve at half-maximal effect
Summary of the method: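 Colorimetric DTNB read-out of thiocholine released from acetylthiocholine by recombinant human AChE (50 mU/mL as dispensed). Compounds were preincubated 30 min at RT before substrate/DTNB addition, with a 10 min RT reaction.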

[3] = target: Acetylcholinesterase (Homo sapiens) (UniProt P22303); assay: Acetylcholinesterase (AChE) small molecule antagonists: fluorescence cell-based qHTS assay (AID 1347398); conditions: Potency: AChE activity; outcome: AChE activity; also: nearly all actives have a fitted effect of over 50% in size; also: potency is read from the fitted curve at half-maximal effect
Summary of the method: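 SH-SY5Y, 2,000 cells/well, attached overnight; cmpd 30 min 37 C; acetylthiocholine/Thiolite Green cocktail 40 min RT; fluorescence Ex/Em 490/520 nm.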

[4] = target: Acetylcholinesterase (Homo sapiens) (UniProt P22303); assay: Acetylcholinesterase (AChE) small molecule antagonists: enzyme-based qHTS assay with human liver microsomes (AID 1347399); conditions: Potency: qHTS inhibition; outcome: qHTS inhibition; also: nearly all actives have a fitted effect of over 60% in size
Summary of the method: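 Recombinant human AChE (50 mU/mL in the enzyme mix) and human liver microsomes (0.25 mg/mL final) were preincubated with compound and NADPH (0.25 mg/mL final) for 30 min at 37 C. Acetylthiocholine/DTNB was then added; thiocholine was read colorimetrically after 10 min at room temperature.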

Sequence of Acetylcholinesterase (Homo sapiens) (P22303 whole entry, looked up): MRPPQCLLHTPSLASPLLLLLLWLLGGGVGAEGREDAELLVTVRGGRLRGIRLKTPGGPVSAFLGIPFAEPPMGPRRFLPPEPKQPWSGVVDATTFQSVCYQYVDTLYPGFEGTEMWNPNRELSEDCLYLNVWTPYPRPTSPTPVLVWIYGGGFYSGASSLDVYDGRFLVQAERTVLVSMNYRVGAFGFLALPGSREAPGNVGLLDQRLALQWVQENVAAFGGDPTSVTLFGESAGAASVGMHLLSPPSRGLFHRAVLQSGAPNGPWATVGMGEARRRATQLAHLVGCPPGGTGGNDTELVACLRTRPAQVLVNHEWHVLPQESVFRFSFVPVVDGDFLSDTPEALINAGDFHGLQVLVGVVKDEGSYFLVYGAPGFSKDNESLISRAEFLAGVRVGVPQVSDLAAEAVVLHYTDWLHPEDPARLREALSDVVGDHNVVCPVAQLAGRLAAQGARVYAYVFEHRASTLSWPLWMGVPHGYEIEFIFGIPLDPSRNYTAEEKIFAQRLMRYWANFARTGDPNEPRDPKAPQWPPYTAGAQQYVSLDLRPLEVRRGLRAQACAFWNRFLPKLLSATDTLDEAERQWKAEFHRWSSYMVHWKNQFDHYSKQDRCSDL

| Structure (SMILES) | Potency [1] | Potency [2] | Potency [3] | Potency [4] | activity, negative = inhibition [1] | activity change, negative = inhibition [2] | activity change, negative = inhibition [3] | activity change, negative = inhibition [4] |
| --- | --- | --- | --- | --- | --- | --- | --- | --- |
| CCNC(=O)N1CCN(CCCC(c2ccc(F)cc2)c2ccc(F)cc2)CC1 | inactive | inactive | inactive | inactive | – | – | – | – |
| CCC(C(=O)O)c1ccc(N2Cc3ccccc3C2=O)cc1 (stereo not given) | inactive | inactive | inactive | inactive | – | – | – | – |
| ONc1ccccc1 | inactive | inactive | inactive | inactive | – | – | – | – |
| C[Si](C)(C)Cl | inactive | inactive | inactive | inactive | – | – | – | – |
| C=C(C)OC(C)=O | inactive | inactive | 32.7 µM (active) and inactive | inactive | – | – | – | – |
| Cc1nc(C2CCCCC2)c(-c2ccc(S(N)(=O)=O)c(F)c2)o1 | inactive | inactive | inactive | inactive | – | – | – | – |
| O=C(c1ccc(O)cc1)c1ccc(O)c(O)c1O | inactive | inactive | inactive | inactive | – | – | – | – |
| O=C(O)c1ccc2cc(C(=O)O)ccc2c1 | inactive | inactive | inactive | inactive | – | – | – | – |
| O=C1CCCCCN1SSN1CCCCCC1=O | inactive | inactive | inactive | inactive | – | – | – | – |
| CC(C)OB(OC(C)C)OC(C)C | inactive | inactive | inactive | inactive | – | – | – | – |
| CCCCN(CCCC)CCC(O)c1cc2c(Cl)cc(Cl)cc2c2cc(C(F)(F)F)ccc12 (stereo not given) | inactive | inactive | inactive | inactive | – | – | – | – |
| O=c1[nH]c(=O)c2ccccc2o1 | inactive | inactive | inactive | inactive | – | – | – | – |
| CCCCC(CC)COC(=O)CCCCCCCC(=O)OCC(CC)CCCC (stereo not given) | inactive | inactive | inactive | inactive | – | – | – | – |
| CCCCCC(=O)O[C@]1(C(C)=O)CC[C@H]2[C@@H]3CCC4=CC(=O)CC[C@]4(C)[C@H]3CC[C@@]21C | inactive | inactive | inactive | inactive | – | – | – | – |
| Cn1c(=O)c2c(ncn2CCO)n(C)c1=O | inactive | inactive | inactive | inactive | – | – | – | – |
| Cc1c[nH]c2ccccc12 | inactive | inactive | inactive | inactive | – | – | – | – |
| COc1cc2ncnc(Nc3cccc(Cl)c3)c2cc1OC | – | – | – | – | 5.54% [at 23.6 µM] (inactive) | -0.138% [at 23.6 µM] (inactive) | 1.23% [at 23.8 µM] (inactive) | 1.05% [at 23.6 µM] (inactive) |
| CCCCCCCCCCCCCCCC[N+](C)(C)Cc1ccccc1 | inactive | 82.2 µM (active) and 32.3 µM (active) and 38.9 µM (active) | 46.2 µM (active) and 57.4 µM (active) | inactive | – | – | – | – |
| COC(C)(OC)OC | inactive | inactive | inactive | inactive | – | – | – | – |
| CN1N=C(C(N)=O)CCC1=O | inactive | inactive | inactive | inactive | – | – | – | – |

| Structure (SMILES) | Potency [1] | Potency [2] | Potency [3] | Potency [4] | activity, negative = inhibition [1] | activity change, negative = inhibition [2] | activity change, negative = inhibition [3] | activity change, negative = inhibition [4] |
| --- | --- | --- | --- | --- | --- | --- | --- | --- |
| Cc1ccc(C(=O)c2ccccc2)cc1 | inactive | inactive | inactive | inactive | – | – | – | – |
| COCCOCCOCCOC | inactive | inactive | inactive | inactive | – | – | – | – |
| CC1(C)O[C@@H]2C[C@H]3[C@@H]4CCC5=CC(=O)C=C[C@]5(C)[C@H]4[C@@H](O)C[C@]3(C)[C@]2(C(=O)CO)O1 | inactive | inactive | inactive | inactive | – | – | – | – |
| CC(=O)NS(=O)(=O)c1ccc(N)cc1 | inactive | inactive | inactive | inactive | – | – | – | – |
| c1ccc2n[nH]nc2c1 | inactive | inactive | inactive | inactive | – | – | – | – |
| CC(=O)Nc1c(I)c(NC(C)=O)c(I)c(C(=O)O)c1I | inactive | inactive | inactive | inactive | – | – | – | – |
| O=[N+]([O-])c1c(Cl)cc(Cl)cc1Cl | inactive | inactive | inactive | inactive | – | – | – | – |
| CC1(C)C(=O)N(Cl)C(=O)N1Cl | inactive | inactive | inactive | inactive | – | – | – | – |
| CC(C)c1cccc(C(C)C)c1N1C(=O)c2ccc(O)cc2C1=O | inactive | inactive | inactive | inactive | – | – | – | – |
| CC1=CCC(C(C)(C)O)CC1 (stereo not given) | inactive | inactive | inactive | inactive | – | – | – | – |
| COCc1c(C(C)C)nc(C(C)C)c(/C=C/[C@@H](O)C[C@@H](O)CC(=O)O)c1-c1ccc(F)cc1 | inactive | inactive | inactive | inactive | – | – | – | – |
| O=C(O)C(S)C(S)C(=O)O (stereo not given) | inactive | inactive | inactive | inactive | – | – | – | – |
| CC(C)CC(C)(N)C#N (stereo not given) | inactive | inactive | inactive | inactive | – | – | – | – |
| CC(CCc1ccc(O)cc1)NCCc1ccc(O)c(O)c1 (stereo not given) | inactive | inactive | inactive | inactive | – | – | – | – |
| Nc1ccc2c(O)cc(S(=O)(=O)O)cc2c1 | inactive | inactive | inactive | inactive | – | – | – | – |
| CC1=C(C=O)C(C)(C)CC=C1 | inactive | inactive | inactive | inactive | – | – | – | – |
| CCNc1nc(NC(C)(C)C)nc(OC)n1 | inactive | inactive | inactive | inactive | – | – | – | – |
| CC1=CC(=O)CC(C)(C)C1(O)/C=C/C(C)=C\C(=O)O (stereo not given) | inactive | inactive | inactive | inactive | – | – | – | – |
| COc1cc(C(C)(C)C)c(O)c(C(C)(C)C)c1 | inactive | inactive | inactive | inactive | – | – | – | – |
| C=C(C)C(=O)OCCCCCCCC(C)C | inactive | inactive | inactive | inactive | – | – | – | – |

| Structure (SMILES) | Potency [1] | Potency [2] | Potency [3] | Potency [4] | activity, negative = inhibition [1] | activity change, negative = inhibition [2] | activity change, negative = inhibition [3] | activity change, negative = inhibition [4] |
| --- | --- | --- | --- | --- | --- | --- | --- | --- |
| C=C(C)C(=O)OCCOC(=O)CC(C)=O | inactive | inactive | inactive | inactive | – | – | – | – |
| CCCNC(C)(C)COC(=O)c1ccccc1 | inactive | inactive | inactive | inactive | – | – | – | – |
| CC(C)(C(=O)c1cccnc1)c1cccnc1 | inactive | inactive | inactive | inactive | – | – | – | – |
| CC[N+](CC)(CC(=O)Nc1c(C)cccc1C)Cc1ccccc1 | inactive | inactive | inactive | inactive | – | – | – | – |
| COc1nccnc1NS(=O)(=O)c1ccc(N)cc1 | inactive | inactive | inactive | inactive | – | – | – | – |
| CC(C)N(C)C | inactive | inactive | inactive | inactive | – | – | – | – |
| CO[C@H]1C=CO[C@@]2(C)Oc3c(C)c(O)c4c(O)c(c5c(c4c3C2=O)=NC2(CCN(CC(C)C)CC2)N=5)NC(=O)/C(C)=C\C=C/[C@H](C)[C@H](O)[C@@H](C)[C@@H](O)[C@@H](C)[C@H](OC(C)=O)[C@@H]1C | inactive | inactive | inactive | inactive | – | – | – | – |
| CC(C)c1cccc(C(C)C)c1N | inactive | inactive | inactive | inactive | – | – | – | – |
| CN(C)CCCN(C)CCCN(C)C | inactive | inactive | inactive | inactive | – | – | – | – |
| COc1cccc(OC)c1O | inactive | inactive | inactive | inactive | – | – | – | – |
| C=C(C)C(=O)OCc1ccccc1 | inactive | inactive | inactive | inactive | – | – | – | – |
| CC(C)OC(=O)c1cc(C(=O)OC(C)C)cc([N+](=O)[O-])c1 | inactive | inactive | inactive | inactive | – | – | – | – |
| S=C(NC1CCCCC1)NC1CCCCC1 | inactive | inactive | inactive | inactive | – | – | – | – |
| OC1CCCCC1 | inactive | inactive | inactive | inactive | – | – | – | – |
| O=C(O)C1(C(=O)O)CCC1.[NH2-].[NH2-].[Pt+2] | inactive | 21.9 µM (active) | inactive | inactive | – | – | – | – |
| COC(=O)c1ccc(C(=O)O)cc1 | inactive | inactive | inactive | inactive | – | – | – | – |
| CCCCCCOc1cc(C)c(O)c(C)c1C | inactive | inactive | inactive | inactive | – | – | – | – |
| CN1[C@@H]2CC[C@H]1CC(OC(=O)c1c[nH]c3ccccc13)C2 (stereo not given in full) | inactive | inactive | inactive | inactive | – | – | – | – |
| O=C(O)c1cc(C(=O)O)cc([N+](=O)[O-])c1 | inactive | inactive | inactive | inactive | – | – | – | – |
| O=C(O)[C@H](O)[C@@H](O)[C@H](O)[C@H](O)CO | inactive | inactive | inactive | inactive | – | – | – | – |
